# From PubChem BioAssay AID1159580 (chemical genetic matrix, 2015)
# “And” between values parts separate entries of the source, which are not always exact repeats. Equal entries are not always repeated. The whole screen tested about 5,500 compounds, of which about 2,000 (36%) were called active. Another 18% or so got no clear call; they are omitted. This is one part of the list. Values without a mark were called inactive. No stated cut-off is given here; in the data, active means normalized growth mostly below about 0.91 (no sharp cut-off); inconclusive means no clear call, values can overlap the other calls; inactive means mostly above about 0.92.
# Assay: chemical genetic growth profiling, strain panel (AID 1159580);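 further: tested at 20 µM; growth read once vehicle control cultures reached saturation at 30 °C; 1 = growth at the plate median or of vehicle wells; lower values mean less growth of the strain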
# Conditions: S. cerevisiae deletion strains, growth OD
compound,measurement,setting,value
OCCN1CCN(CCCN2c3ccccc3Sc3ccc(C(F)(F)F)cc32)CC1,normalized growth,"locus YAL013W, strain DEP1, active compounds read low",0.947 and 0.96
same,normalized growth,"locus YAL021C, strain ccr4, active compounds read low",0.828 (active)
same,normalized growth,"locus YAL026C, strain drs2, active compounds read low",0.0826 (active)
same,normalized growth,"locus YAL030W, strain snc1, active compounds read low",0.984
same,normalized growth,"locus YAL040C, strain CLN3, active compounds read low",1.01
same,normalized growth,"locus YBL061C, strain skt5, active compounds read low",0.951
same,normalized growth,"locus YBR009C, strain hhf1, active compounds read low",0.935
same,normalized growth,"locus YBR021W, strain FUR4, active compounds read low",0.589 (active)
same,normalized growth,"locus YBR023C, strain chs3, active compounds read low",0.899 (active)
same,normalized growth,"locus YBR171W, strain sec66, active compounds read low",0.992
same,normalized growth,"locus YBR229C, strain ROT2, active compounds read low",0.987
same,normalized growth,"locus YBR231C, strain swc5, active compounds read low",0.964
same,normalized growth,"locus YBR279W, strain paf1, active compounds read low",0.953
same,normalized growth,"locus YCL011C, strain gbp2, active compounds read low",0.919
same,normalized growth,"locus YCL016C, strain dcc1, active compounds read low",0.937
same,normalized growth,"locus YCL029C, strain bik1, active compounds read low",0.978
same,normalized growth,"locus YCL061C, strain MRC1 (second series), active compounds read low",0.957
same,normalized growth,"locus YCL069W, strain vba3, active compounds read low",0.995
same,normalized growth,"locus YCR088W, strain abp1, active compounds read low",0.987
same,normalized growth,"locus YDL005C, strain med2, active compounds read low",1
same,normalized growth,"locus YDL035C, strain GPR1, active compounds read low",0.928
same,normalized growth,"locus YDL040C, strain nat1, active compounds read low",0.98
same,normalized growth,"locus YDL074C, strain BRE1, active compounds read low",0.808
same,normalized growth,"locus YDL101C, strain DUN1, active compounds read low",0.979
same,normalized growth,"locus YDL134C, strain PPH21, active compounds read low",0.977
same,normalized growth,"locus YDL185W, strain tfp1, active compounds read low",0.981
same,normalized growth,"locus YDL192W, strain arf1, active compounds read low",0.963
same,normalized growth,"locus YDR001C, strain nth1, active compounds read low",0.989
same,normalized growth,"locus YDR069C, strain doa4, active compounds read low",0.863 (active)
same,normalized growth,"locus YDR101C, strain arx1, active compounds read low",0.933
same,normalized growth,"locus YDR137W, strain rgp1, active compounds read low",1.27 [resistant] (active)
same,normalized growth,"locus YDR150W, strain NUM1, active compounds read low",0.997
same,normalized growth,"locus YDR159W, strain sac3, active compounds read low",0.992
same,normalized growth,"locus YDR162C, strain NBP2, active compounds read low",0.947
same,normalized growth,"locus YDR195W, strain ref2",1.27 [resistant] (active)
same,normalized growth,"locus YDR297W, strain sur2, active compounds read low",0.981
same,normalized growth,"locus YDR318W, strain mcm21, active compounds read low",0.947
same,normalized growth,"locus YDR334W, strain swr1, active compounds read low",0.987
same,normalized growth,"locus YDR335W, strain msn5, active compounds read low",0.972
same,normalized growth,"locus YDR363W, strain ESC2, active compounds read low",0.978
same,normalized growth,"locus YDR388W, active compounds read low",0.878 (active)
same,normalized growth,"locus YDR392W, strain spt3, active compounds read low",1.06
same,normalized growth,"locus YDR502C, strain sam2, active compounds read low",0.939
same,normalized growth,"locus YEL003W, strain gim4, active compounds read low",0.982
same,normalized growth,"locus YEL037C, strain rad23, active compounds read low",0.994
same,normalized growth,"locus YEL061C, strain CIN8 (second series), active compounds read low",0.973
same,normalized growth,"locus YEL061C, strain CIN8, active compounds read low",0.996
same,normalized growth,"locus YER002W, strain NOP16, active compounds read low",1
same,normalized growth,"locus YER015W, strain faa2, active compounds read low",0.931
same,normalized growth,"locus YER016W, strain bim1, active compounds read low",0.979
same,normalized growth,"locus YER110C, active compounds read low",0.996
same,normalized growth,"locus YER111C, strain swi4, active compounds read low",0.986
same,normalized growth,"locus YER155C, strain BEM2 (second series), active compounds read low",1
same,normalized growth,"locus YER155C, strain BEM2, active compounds read low",0.989
same,normalized growth,"locus YER167W, strain BCK2, active compounds read low",0.974
same,normalized growth,"locus YFR010W, strain ubp6, active compounds read low",0.839 (active)
same,normalized growth,"locus YGL078C, strain dbp3, active compounds read low",0.986
same,normalized growth,"locus YGL086W, strain mad1, active compounds read low",0.964
same,normalized growth,"locus YGL167C, strain pmr1, active compounds read low",0.976
same,normalized growth,"locus YGL173C, strain kem1, active compounds read low",0.964
same,normalized growth,"locus YGL227W, strain vid30, active compounds read low",0.984
same,normalized growth,"locus YGL240W, strain doc1, active compounds read low",0.997
same,normalized growth,"locus YGL248W, strain PDE1, active compounds read low",0.989
same,normalized growth,"locus YGL253W, strain hxk2, active compounds read low",0.917
same,normalized growth,"locus YGR078C, strain PAC10, active compounds read low",0.907 and 0.971
same,normalized growth,"locus YGR135W, strain pre9, active compounds read low",0.896
same,normalized growth,"locus YGR229C, strain SMI1, active compounds read low",0.602 (active) and 0.781 (active)
same,normalized growth,"locus YGR252W, strain gcn5, active compounds read low",0.664 (active)
same,normalized growth,"locus YHR013C, strain ard1, active compounds read low",1
same,normalized growth,"locus YHR027C, strain rpn1, active compounds read low",0.937
same,normalized growth,"locus YHR030C, strain SLT2, active compounds read low",0.933
same,normalized growth,"locus YHR079C, strain IRE1 (second series), active compounds read low",0.973
same,normalized growth,"locus YHR094C, strain hxt1, active compounds read low",0.992
same,normalized growth,"locus YHR129C, strain ARP1, active compounds read low",0.983
same,normalized growth,"locus YHR142W, strain chs7, active compounds read low",0.897
same,normalized growth,"locus YHR200W, strain rpn10, active compounds read low",0.968
same,normalized growth,"locus YIL066C, strain RNR3, active compounds read low",0.915
same,normalized growth,"locus YIL073C, strain SPO22, active compounds read low",1.18
same,normalized growth,"locus YIL125W, strain kgd1, active compounds read low",0.995
same,normalized growth,"locus YIR030C, strain dcg1, active compounds read low",0.985
same,normalized growth,"locus YJL092W, strain hpr5, active compounds read low",0.969
same,normalized growth,"locus YJL095W, strain BCK1 (second series), active compounds read low",0.94
same,normalized growth,"locus YJL095W, strain BCK1, active compounds read low",0.794 (active)
same,normalized growth,"locus YJL115W, strain asf1, active compounds read low",0.95
same,normalized growth,"locus YJL129C, strain trk1, active compounds read low",0.96
same,normalized growth,"locus YJL134W, strain LCB3, active compounds read low",0.997
same,normalized growth,"locus YJL154C, strain vps35, active compounds read low",0.982
same,normalized growth,"locus YJL164C, strain tpk1, active compounds read low",0.917
same,normalized growth,"locus YJL166W, strain qcr8, active compounds read low",0.956
same,normalized growth,"locus YJL168C, strain set2, active compounds read low",0.991
same,normalized growth,"locus YJL187C, strain SWE1 (second series), active compounds read low",0.905
same,normalized growth,"locus YJR043C, strain POL32, active compounds read low",0.971
